The nature of test [1]: qHTS RealTime-Glo MT Cell Viability Assay in HepG2 cells - 40 hour (AID 1224870). Also: nearly all actives have a fitted effect of over 50% in size. Also: potency is read from the fitted curve at half-maximal effect. The procedure, abridged:
(§1)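 HepG2 cells mixed with RealTime-Glo MT reagents (NanoLuc plus cell-permeant prosubstrate) were seeded at 600 cells/well, incubated 5 h at 37 C/5% CO2, then pinned with compounds in DMSO; nonlytic luminescence tracked viability during 40 h treatment.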

A short description of test [2]: A CellTox Green Cytotoxicity Assay to monitor cytotoxicity in HEK293 cells - 40 hour (AID 1224871). Also: nearly all actives have a fitted effect of over 45% in size. Also: potency is read from the fitted curve at half-maximal effect. The method in brief:
(§2)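 Each value comes from one timepoint of a single continuous run in which HEK293 cells with CellTox Green were exposed to compound for up to 40 h at 37 C, dye fluorescence rising with cell death.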

A short description of test [3]: qHTS RealTime-Glo MT Cell Viability Assay in HepG2 cells - 8 hour (AID 1224873). Also: nearly all actives have a fitted effect of over 55% in size. Also: potency is read from the fitted curve at half-maximal effect. The method in brief:
as §1

The nature of test [4]: qHTS RealTime-Glo MT Cell Viability Assay in HEK293 cells - 40 hour (AID 1224874). Also: nearly all actives have a fitted effect of over 50% in size. Also: potency is read from the fitted curve at half-maximal effect. As to conditions: RealTime-Glo luminescence; max response: stronger effect = lower value. The method in brief: (§3)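 qHTS format; HEK293 cells with NanoLuc/prosubstrate reagent, 37 C/5% CO2 for 5 h pre-dosing; compounds 23 nL in DMSO; luminescence at each time point reflects viable cells.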
Test [5] can be described thus: A CellTox Green Cytotoxicity Assay to monitor cytotoxicity in HEK293 cells - 24 hour (AID 1224875). Also: nearly all actives have a fitted effect of over 45% in size. Also: potency is read from the fitted curve at half-maximal effect. The procedure, abridged:
as §2

Test [6] in a line: A CellTox Green Cytotoxicity Assay to monitor cytotoxicity in HepG2 cells - 16 hour (AID 1224876). Also: nearly all actives have a fitted effect of over 45% in size. Also: potency is read from the fitted curve at half-maximal effect. The procedure, abridged: (§4)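 Continuous culture of HepG2 cells with a membrane-impermeant DNA dye; rising fluorescence marks dead cells. Compound exposure lasted up to 40 h at 37 C, with reads every 8 h from 0 h.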
Test [7] can be described thus: qHTS RealTime-Glo MT Cell Viability Assay in HepG2 cells - 32 hour (AID 1224877). Also: nearly all actives have a fitted effect of over 55% in size. Also: potency is read from the fitted curve at half-maximal effect. The procedure, abridged:
(§5)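 Cells + NanoLuc/prosubstrate dispensed (600 cells/well) → 5 h at 37 C/5% CO2 → compounds in DMSO transferred → 40 h incubation at 37 C, luminescence read at 0, 8, 16, 24, 32, 40 h.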

Test [8] in a line: A CellTox Green Cytotoxicity Assay to monitor cytotoxicity in HepG2 cells - 24 hour (AID 1224878). Also: nearly all actives have a fitted effect of over 45% in size. Also: potency is read from the fitted curve at half-maximal effect. The procedure, abridged:
as §4

Test [9] can be described thus: A CellTox Green Cytotoxicity Assay to monitor cytotoxicity in HepG2 cells - 40 hour (AID 1224879). Also: nearly all actives have a fitted effect of over 40% in size. Also: potency is read from the fitted curve at half-maximal effect. The procedure, abridged: as §4
Test [10] is described as follows: qHTS RealTime-Glo MT Cell Viability Assay in HEK293 cells - 0 hour (AID 1224880). The method in brief: as §3
Test [11] is described as follows: A CellTox Green Cytotoxicity Assay to monitor cytotoxicity in HEK293 cells - 32 hour (AID 1224881). Also: nearly all actives have a fitted effect of over 40% in size. Also: potency is read from the fitted curve at half-maximal effect. The procedure, abridged:
as §2

A short description of test [12]: A CellTox Green Cytotoxicity Assay to monitor cytotoxicity in HepG2 cells - 32 hour (AID 1224883). Also: nearly all actives have a fitted effect of over 50% in size. Also: potency is read from the fitted curve at half-maximal effect. The procedure, abridged: as §4
The nature of test [13]: A CellTox Green Cytotoxicity Assay to monitor cytotoxicity in HEK293 cells - 8 hour (AID 1224884). Also: nearly all actives have a fitted effect of over 35% in size. Also: potency is read from the fitted curve at half-maximal effect. The method in brief:
as §2

Test [14] in a line: qHTS RealTime-Glo MT Cell Viability Assay in HepG2 cells - 16 hour (AID 1224885). Also: nearly all actives have a fitted effect of over 50% in size. Also: potency is read from the fitted curve at half-maximal effect. The procedure, abridged:
as §5

Test [15] in a line: qHTS RealTime-Glo MT Cell Viability Assay in HEK293 cells - 24 hour (AID 1224886). Also: nearly all actives have a fitted effect of over 50% in size. Also: potency is read from the fitted curve at half-maximal effect. The method in brief:
(§6)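 Tox21 10K qHTS, HEK293, 600 cells/well, RealTime-Glo reagent co-dispensed with cells; 5 h preincubation, compound by pintool, 37 C, luminescence at 0–40 h.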

Test [16] can be described thus: qHTS RealTime-Glo MT Cell Viability Assay in HEK293 cells - 8 hour (AID 1224887). Also: nearly all actives have a fitted effect of over 50% in size. Also: potency is read from the fitted curve at half-maximal effect. The method in brief:
as §3

Test [17] is described as follows: A CellTox Green Cytotoxicity Assay to monitor cytotoxicity in HEK293 cells - 16 hour (AID 1224888). Also: nearly all actives have a fitted effect of over 35% in size. The procedure, abridged:
as §2

Test [18] in a line: qHTS RealTime-Glo MT Cell Viability Assay in HepG2 cells - 0 hour (AID 1224889). Also: nearly all actives have a fitted effect of over 50% in size. The method in brief: as §5
The nature of test [19]: A CellTox Green Cytotoxicity Assay to monitor cytotoxicity in HepG2 cells - 0 hour (AID 1224882). Also: nearly all actives have a fitted effect of over 35% in size. The procedure, abridged:
as §4

The nature of test [20]: qHTS RealTime-Glo MT Cell Viability Assay in HEK293 cells - 16 hour (AID 1224872). Also: nearly all actives have a fitted effect of over 50% in size. Also: potency is read from the fitted curve at half-maximal effect. The method in brief: as §6

SMILES strings stand for the structures. Several values for one entry are separate records, joined by “and”; a condition that tells them apart may be missing. Identical values can stand only once. Records with an inconclusive call do not appear. The source holds several records for some structures; these can differ, active in one and inactive in another. Activity calls are given as the source filed them. Calls follow the shape of the dose curve; as a rule, active = well fitted curve in the direction sought with a large enough effect in the repeat runs; inconclusive = weak or mixed curves; inactive = no such curve, though single readings can be large; an effect the other way counts as inactive or inconclusive.
% is scaled to controls: 0 for no effect and ±100 for the full control effect.

Turning to `C1=Cc2cccc3cccc1c23`, the Potency entry in test [1], in [3], in test [6], in [7], in test [8] and in test [9] was “inactive” throughout. Moreover, the Potency result in test [10], in test [12], in test [13], in test [14], in test [15] and in [16] was “inactive” in each case. For the same compound, the Potency entry in test [17] and in test [18] was “inactive” in each case. Besides, the Potency in test [2], in test [5] and in test [11] was 49 µM (active) in each case. In addition, the max response in test [4] is -3.56% (inactive) and 0.553% (inactive).
Regarding `NC(=S)Nc1ccccc1`, the Potency result in [1], in test [3], in [7], in test [10], in test [14] and in [16] was “inactive” throughout. For the same compound, in test [18], the Potency entry was “inactive”. The Potency in test [2] was 49.8 µM (active) and inactive; in test [4] it was 4.98 µM (active); in [6], 49.8 µM (active) and inactive; in test [8], 49.8 µM (active) and inactive; in test [9] it was 55.9 µM (active) and inactive; in test [11], 49.8 µM (active) and inactive. The Potency in test [12] was 49.8 µM (active) and inactive; in [13], 49.8 µM (active) and inactive; in test [15], 8.86 µM (active) and inactive. The max response in [4] is -2.05% (inactive).
For the compound `Cc1ccc(OP(=O)(Oc2ccc(C)cc2)Oc2ccc(C)cc2)cc1`, the Potency entry in [1], in test [2], in test [3], in test [5], in test [6] and in [7] was “inactive” in each case. The Potency result in [8], in [10], in test [11], in test [13], in [14] and in [15] was “inactive” throughout. Also, the Potency result in [16], in [17] and in test [18] was “inactive” each time. Besides, the Potency in [9] is 4.36 µM (active) and inactive; in test [12], 4.89 µM (active) and inactive.
Take `N[C@@H](Cc1ccc(N(CCCl)CCCl)cc1)C(=O)O`: the Potency entry in [1], in test [2], in test [3], in test [5], in test [6] and in test [7] was “inactive” each time. Besides, the Potency entry in test [10], in [11], in [19], in [13], in test [14] and in test [15] was “inactive” in each case. Also, the Potency result in test [16], in [17] and in [18] was “inactive” in each case. For the same compound, the Potency in [4] is 4.69 µM (active).
`C#C[C@]1(O)CC[C@H]2[C@@H]3CCC4=CC(=O)CC[C@]4(C)[C@H]3CC[C@@]21C`: the Potency result in test [1], in test [3], in test [6], in test [7], in [8] and in test [10] was “inactive” in each case. Moreover, the Potency result in test [12], in test [13], in test [14], in test [15], in [16] and in [17] was “inactive” throughout. Moreover, the Potency in test [2] and in [11] was 49 µM (active) in each case.
Consider `CC(C)N(C(=O)SCC(Cl)=C(Cl)Cl)C(C)C`, for which the Potency entry in [1], in test [20], in [3], in test [5], in test [6] and in [7] was “inactive” throughout. For the same compound, the Potency entry in [8], in test [9], in [10], in [11], in [19] and in test [12] was “inactive” in each case. For the same compound, the Potency result in test [13], in test [14], in test [15], in test [16], in test [17] and in [18] was “inactive” throughout. The max response in test [4] was -12% (inactive) and 19.1% (inactive).
Turning to `CN(C)c1ccc(C(=O)c2ccc(N(C)C)cc2)cc1`, the Potency result in test [1], in test [2], in test [3], in test [5], in [6] and in test [7] was “inactive” each time. For the same compound, the Potency result in test [8], in test [10], in test [11], in [19], in test [13] and in test [14] was “inactive” in each case. Also, the Potency entry in test [17] and in [18] was “inactive” throughout. Besides, the Potency in test [4] is 3.47 µM (active); in test [9] it was 5.44 µM (active) and 1.95 µM (active); in test [12], 12.2 µM (active).
Regarding `O=C(CCl)c1ccccc1`, the Potency result in test [1], in test [3], in [5], in [6], in [7] and in test [8] was “inactive” throughout. Further, the Potency result in [9], in test [10], in test [12], in test [13], in [14] and in test [16] was “inactive” each time. In addition, the Potency entry in test [17] and in test [18] was “inactive” in each case. The Potency result in test [2] is “inactive and 54.9 µM (active)”; in test [11], “inactive and 54.9 µM (active)”; in test [15] it was “inactive and 49 µM (active)”.
For `COc1ccc(C(CN(C)C)C2(O)CCCCC2)cc1` (stereo unspecified), the Potency entry in test [1], in test [2], in test [3], in [5], in test [6] and in test [7] was “inactive” each time. The Potency entry in test [8], in test [9], in test [10], in [11], in [19] and in test [12] was “inactive” throughout. Moreover, the Potency entry in test [13], in test [14], in [15], in test [17] and in test [18] was “inactive” in each case. Besides, the max response in test [4] was -15.6% (inactive) and -9.44% (inactive).
On to `C=C(C)[C@H]1Cc2c(ccc3c2O[C@@H]2COc4cc(OC)c(OC)cc4[C@@H]2C3=O)O1`, for which the Potency is 44.2 µM (active) and 27.5 µM (active) in test [1]; 24.5 µM (active) and inactive in [3]; 44.2 µM (active) and 27.5 µM (active) in test [7]; 49.6 µM (active) and 38.9 µM (active) in test [8]; 24.9 µM (active) and 24.5 µM (active) in [9]; 27.9 µM (active) and 24.5 µM (active) in test [12]. Moreover, the Potency in test [14] is 31.3 µM (active) and 27.5 µM (active); in test [15], 62.5 nM (active) and 12.3 nM (active) and 47.7 nM (active); in [16] it was 249 nM (active) and 219 nM (active) and 60.1 nM (active). The Potency result in test [2], in test [5], in test [10], in [11], in test [19] and in test [13] was “inactive” each time. Further, the Potency entry in test [17] and in test [18] was “inactive” in each case.
Take `C#CCOS(=O)OC1CCCCC1Oc1ccc(C(C)(C)C)cc1` (stereo unspecified): the Potency entry in test [1], in test [5], in test [8], in test [9], in [10] and in test [11] was “inactive” in each case. Besides, the Potency result in test [12], in test [13], in [17] and in test [18] was “inactive” in each case. Also, the Potency was 21.9 µM (active) in test [2]; 17.4 µM (active) and 19.5 µM (active) in [20]; 7.77 µM (active) and 21.9 µM (active) in [4]; 15.5 µM (active) and 19.5 µM (active) in [15]; 17.4 µM (active) in [16].
`CCCCOCCOP(=O)(OCCOCCCC)OCCOCCCC`: the Potency result in test [1], in test [2], in [3], in test [5], in test [6] and in test [7] was “inactive” each time. Also, the Potency result in [10], in test [11], in test [19], in test [12], in [13] and in [14] was “inactive” each time. The Potency entry in [15], in [16], in test [17] and in [18] was “inactive” in each case.
